FEN1 inh-1: inhibitors of human flap endonuclease 1; AID 588795; hit rate 0.35% among 390,000; P39748; Potency, µM (top dose mostly 114 µM), for the others: top-dose activity change, negative = inhibition, hits mostly inhibitors; Recombinant FEN1 flap cleavage, fluorescence, 15 min; also: % is scaled to controls: 0 for no effect and ±100 for the full control effect; nearly all actives have a fitted effect of over 65% in size
Target sequence (P39748 whole entry, looked up): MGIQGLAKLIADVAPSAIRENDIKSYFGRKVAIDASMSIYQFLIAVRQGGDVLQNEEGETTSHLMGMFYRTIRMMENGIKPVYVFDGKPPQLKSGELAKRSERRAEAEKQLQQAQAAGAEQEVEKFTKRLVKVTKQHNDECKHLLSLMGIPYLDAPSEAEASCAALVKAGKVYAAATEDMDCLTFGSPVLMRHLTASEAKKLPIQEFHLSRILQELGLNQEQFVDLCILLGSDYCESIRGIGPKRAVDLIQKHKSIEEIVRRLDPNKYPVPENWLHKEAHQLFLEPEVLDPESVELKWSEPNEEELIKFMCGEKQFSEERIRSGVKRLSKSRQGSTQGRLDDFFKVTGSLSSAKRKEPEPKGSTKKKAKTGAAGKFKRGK
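Compounds are tested as a concentration series against 10 nM FEN1; after a 15 min room-temperature preincubation, 50 nM substrate starts cleavage, with plate reads at 0 and 15 min. Normalized responses are fitted by a Hill equation.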
POLI inh: inhibitors of human DNA polymerase iota; AID 588590; hit rate 1% among 390,000; Potency, µM (highest dose often 115 µM), without a hit: at the top dose activity, negative = inhibition, hits mostly inhibitors; Q9UNA4; Pol iota fluorescent replication assay, 10 min
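Fluorescent replication assay read twice, at 0 min and 10 min after adding 50 nM (final) substrate. Enzyme (10 nM) and compounds were first incubated 15 min at room temperature; enzyme-free buffer wells were negative controls.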
Pol eta inh-1: inhibitors of human DNA polymerase eta | Q9Y253 | recombinant Pol eta, fluorescent DNA replication assay | Potency, µM (titrated, usually from 114 µM), inactives show at the top dose activity change, negative = inhibition, hits mostly inhibitors | hit rate 1.2% among 390,000 | AID 588591; also: % is scaled to controls: 0 for no effect and ±100 for the full control effect
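Fluorescent replication assay: 50 nM final substrate added after a 15 min room-temperature compound preincubation with 10 nM enzyme. Signal taken at 0 min and again at 10 min.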
POLB inh: inhibitors of human DNA polymerase beta; hit rate 1.3% among 340,000; Pol beta primer extension/strand displacement, fluorescence kinetic; Potency, µM (top dose mostly 114 µM), inactives show at the top dose activity change, negative = inhibition, most hits filed as inhibitors; also: % is scaled to controls: 0 for no effect and ±100 for the full control effect
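Preincubation: enzyme (10 nM) with compound, 15 min, RT. Reaction: substrate added to 50 nM final. Reads: 0 and 10 min. Analysis: normalized, Hill fit.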
WRN helicase inh-1: blocks human WRN helicase | hit rate 0.46% among 360,000 | Potency, µM (doses to about 114 µM), for inactives: top-dose activity change, negative = inhibition, most hits filed as inhibitors | WRN helicase unwinding, fluorescent forked duplex, kinetic; also: % is scaled to controls: 0 for no effect and ±100 for the full control effect; nearly all actives have a fitted effect of over 55% in size
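Screening of the MLSMR collection measured strand separation of a quenched forked DNA duplex (100 nM) by 20 nM WRN with 2 mM ATP, all final. Compounds were preincubated with enzyme 15 min at room temperature.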
Pol kappa inh-1: DNA polymerase kappa (human) inhibition | Q9UBT6 | purified Pol kappa, fluorescent DNA synthesis assay, 10 min | Potency, µM (doses to about 107 µM), for inactives: top-dose activity, negative = inhibition, most hits filed as inhibitors | hit rate 0.53% among 400,000; also: % is scaled to controls: 0 for no effect and ±100 for the full control effect
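Readout: fluorescence, taken kinetically at 0 and 10 min. Conditions: 10 nM Pol kappa, 15 min RT compound preincubation, 50 nM substrate final. Controls: enzyme-free buffer wells.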
TbPGK inh: blocks T. brucei phosphoglycerate kinase; shares compounds with Pol kappa inh-1; TbPGK coupled GAPDH assay, Kinase-Glo luminescence; Potency, µM (series often up to 57.5 µM), inactives show at the highest dose activity change, negative = inhibition, hits mostly inhibitors; hit rate 79% among 500; also: % is scaled to controls: 0 for no effect and ±100 for the full control effect; nearly all actives have a fitted effect of over 65% in size
Pol iota confirm: Inhibitors of human DNA polymerase iota, confirmation; shares compounds with Pol kappa inh-1; Pol iota primer extension, TAMRA/BHQ fluorescence; Potency, µM, hits mostly inhibitors; hit rate 77% among 1,500; AID 720496
Pol kappa inh-2: Pol kappa (human) inhibition, cherry-pick confirmation; shares compounds with Pol eta inh-1; Potency, µM, most hits filed as inhibitors; AID 720501; hit rate 76% among 920; purified Pol-kappa, fluorescent strand-displacement substrate
Pol eta inh-2: confirmation of human DNA polymerase eta inhibitors | Pol eta primer extension, TAMRA/BHQ fluorescence, 10 min | shares compounds with Pol eta inh-1 | hit rate 64% among 2,600 | Potency, µM, usual class: inhibitors
FEN1 inh-2: FEN1 inhibition, cherry-pick retest; shares compounds with FEN1 inh-1; FEN1 flap cleavage, TAMRA/BHQ2 fluorogenic DNA substrate; Potency, µM, hits mostly inhibitors; hit rate 79% among 880; AID 720498; also: nearly all actives have a fitted effect of over 60% in size
WRN helicase inh-2: confirmation of human WRN helicase inhibitors; hit rate 63% among 610; WRN helicase DNA unwinding, fluorescence kinetic; Potency, µM (doses to about 57.1 µM), for the others: top-dose activity, negative = inhibition, usual class: inhibitors; AID 720497; shares compounds with WRN helicase inh-1; also: nearly all actives have a fitted effect of over 65% in size
TO displacement: DNA binding via thiazole orange displacement. hit rate 10% among 610. AID 720499. thiazole orange DNA binding displacement, fluorescence. shares compounds with WRN helicase inh-1. Potency, µM (top dose mostly 57.1 µM), inactives show top-dose activity change, negative = inhibition, hits mostly inhibitors;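 also: drop in dye fluorescence marks compound binding to DNA; % is scaled to controls: 0 for no effect and ±100 for the full control effect; nearly all actives have a fitted effect of over 60% in size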
BLM counter: blocks human BLM helicase in WRN counterscreen; AID 720503; Recombinant BLM helicase DNA unwinding, red fluorescence; Potency, µM (titrated, usually from 57.1 µM), for inactives: at the highest dose activity change, negative = inhibition, hits mostly inhibitors; hit rate 60% among 610; shares compounds with WRN helicase inh-1; also: nearly all actives have a fitted effect of over 60% in size
* hit, by the source's call; ? = inconclusive; . = no result shown; [ ] = remark or other dose. Rows were chosen to be rich in hits. Some 2.4% of all compounds tested hit in one or more screens of this group. Calls follow the shape of the dose curve; as a rule, active = well fitted curve in the direction sought with a large enough effect; inconclusive = small, poorly fitted or top-dose-only effect, or another doubt; inactive = no such curve, though single readings can be large; an effect the other way counts as inactive or inconclusive. Potency is read from the fitted curve at half-maximal effect.

SMILES | FEN1 inh-1 | POLI inh | Pol eta inh-1 | POLB inh | WRN helicase inh-1 | Pol kappa inh-1 | Pol iota confirm | Pol eta inh-2 | FEN1 inh-2 | WRN helicase inh-2 | TO displacement | BLM counter | others
CC(C(=O)O)N1C(=O)/C(=C/C=C/c2ccco2)SC1=S (stereo not drawn) | 7.9µM* | 0.79µM* | 0.79µM* | 1.3µM* | 2.4µM* | 1.3µM* | 1.9* | 1.3* | 15* | 0.54µM* | -11% | 0.96µM* | TbPGK inh=2.9µM*
C=CCSC1=N/C(=C\C=C\c2ccco2)C(=O)S1 | 50µM* | 4.5µM* | 3.5µM* | 2.5µM* | 32µM* | 14µM* | 21* | 21* | . | 19µM* | 24µM* | 5.4µM* | Pol kappa inh-2=9.5*
COc1ccc(COCC(O)CN2CCC(CN3C(=O)c4cccc5cccc(c45)C3=O)CC2)cc1OC (stereo not drawn) | ? | 9% | -26% | 3% | 18% | 5% | . | . | ? | . | . | .
COc1ccc2nc3cc(Cl)ccc3c(Nc3ccc(O)c(CN4CCN(C)CC4)c3)c2c1 | 22µM* | ? | ? | . | 18µM* | 79µM* | ? | . | . | 6.1µM* | 11µM* | 22µM*
O=c1c(C(c2ccc(O)cc2)c2c(O)nc3n(c2=O)CCCS3)c(O)nc2n1CCCS2 | 8% | ? | 13µM* | -5% | ? | ? | ? | 76* | . | ? | -3% | 19µM*
N#Cc1nc(COc2ccc(-c3ccccc3)cc2)oc1N1CCC(C(N)=O)CC1 | 9% | 18% | . | . | . | 6% | . | . | . | . | . | .
O=C(O)Cc1ccc(N=Nc2c(O)c(C(=O)O)cc3ccccc23)cc1 | 50µM* | 7.9µM* | 7.1µM* | 32µM* | 25µM* | ? | 21* | 21* | 67* | 19µM* | ? | 17µM*
CCOC(=O)N1CCN(/[N+]([O-])=N/Oc2ccc([N+](=O)[O-])cc2[N+](=O)[O-])CC1 | 9% | ? | . | . | . | 1%[60.1 µM] | . | . | . | . | . | .
CN1C(=CC=C2C=C(I)C(=O)C(I)=C2)C(C)(C)c2ccccc21 | 32µM* | 3.5µM* | ? | ? | 4.7µM* | ? | 34* | 48* | 85* | 27µM* | 88% | 19µM* | Pol kappa inh-2=75*
Cc1ccc(CNC(=O)CCS(=O)(=O)c2ccc(Br)cc2)cc1 | -4% | 16µM* | 10µM* | 7.9µM* | 25µM* | 22µM* | 38* | 27* | . | 3.8µM* | 5.4µM* | 2.2µM* | TbPGK inh=6.5µM*
O=C1C(=Cc2ccco2)CCC1=Cc1ccco1 | 8.9µM* | ? | 0.79µM* | . | 3.5µM* | 5µM* | 3* | 5.4* | 17* | 7.6µM* | 2% | 7.6µM* | TbPGK inh=18µM*;Pol kappa inh-2=2.7*
COc1ccc(Br)cc1/C=c1\sc2nc(-c3ccco3)nn2c1=O | ? | 8.9µM* | 3.2µM* | 4.5µM* | 35µM* | 20µM* | 60* | 30* | . | 17µM* | 19µM* | 7.6µM* | Pol kappa inh-2=12*
Oc1ccc(-c2cn3c(n2)SCC3)cc1O | ? | 2.5µM* | 2.8µM* | 1.3µM* | 4.7µM* | 7.1µM* | 9.5* | 3.4* | . | ? | 30% | 17µM*
O=C(CN1CCOCC1)NCc1ccc(F)cc1 | -3% | 6% | -9% | 14% | 3% | -1% | . | . | . | . | . | .
O=C(O)CN1C(=O)C(=O)N(Cc2ccc(Cl)c(Cl)c2)C1=O | 14% | 32% | -13% | -4% | 4% | -6% | . | . | . | . | . | .
Cc1ccc(O)c(NC(=O)c2noc3c2CCCC3)c1 | -7% | 6% | -12% | 0% | . | -4% | . | . | . | . | . | .
C[C@@]12CCC(O)C[C@H]1CCc1ccccc12 (stereo partly drawn) | . | . | . | . | . | -11%[60.1 µM] | . | . | . | . | . | .
CCOC(=O)C1CCCN(C(=O)c2cc(-c3ccco3)nc3ccccc23)C1 (stereo not drawn) | 56µM* | 3.5µM* | 3.2µM* | . | 32µM* | 22µM* | 19* | 19* | . | 14µM* | ? | 1.7µM* | TbPGK inh=10µM*;Pol kappa inh-2=9.5*
O=C1NC2c3c(Cl)sc(Cl)c3C(=O)C2O1 (stereo not drawn) | ? | 25µM* | 3.2µM* | . | 2.4µM* | ? | 4.2* | 6* | ? | 15µM* | -18% | 1.4µM* | Pol kappa inh-2=2.7*
CCOC(=O)c1c(-n2cnnn2)sc2c1CCCC2 | 16% | 7% | 4% | 11% | -1% | -5% | . | . | . | . | . | .
COc1cc(/C=C2\SC(=Nc3ccc(Cl)c(C(=O)O)c3)NC2=O)c(Br)c(Br)c1O | 25µM* | 22µM* | 18µM* | 8.9µM* | ? | 40µM* | 67* | ? | 38* | . | . | . | Pol kappa inh-2=8.4*
N#C/C(=C1/SCC(c2ccccc2Cl)S1)n1ccnc1 (stereo not drawn) | . | . | . | . | . | -3%[60.1 µM] | . | . | . | . | . | .
O=C(COc1ccccc1C(=O)N/N=C\c1ccc(O)c(O)c1)N/N=C/c1ccc(O)c(O)c1 | 1.6µM* | -103% | -98% | 0.28µM* | 0.27µM* | 0.71µM* | 0.42* | 0.34* | 17* | 0.27µM* | 19µM* | 0.12µM* | TbPGK inh=0.29µM*
COc1ccc(-n2c(SCC(=O)Nc3nccs3)nnc2-c2ccc(Cl)cc2)cc1 | 17% | 13% | ? | . | -7% | 0% | ? | . | . | . | . | .
